Measurements as given in PubChem BioAssay.
For some of these results: Measured potencies and affinities stand elsewhere. Calls of active or inactive are those of the source.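 The calls were made as follows, unless noted: active = primary screen inhibitor hit that blocks the TRPC4 channel at some tested dose, yielding a dose curve; inactive = the rest.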

What was measured:
[1] = tested on: TRPC4 beta (transient receptor potential cation channel C4), mouse; assay: activators of mouse TRPC4 channel, confirmation, cell-based, Fluo4 calcium, HEK293 TRPC4beta/mu-opioid, duplicates, 10 µM (AID 2426;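 active = fluorescence ratio normalized to control raised more than 50% in primary screen plus both repeat runs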); conditions: Fluo4 calcium fluorescence, at 10 µM; hits give high values
[2] = tested on: transient receptor potential cation channel C4 beta (TRPC4), mouse; assay: activators of mouse TRPC4 channel, confirmation, cell-based, second round, Fluo4, HEK293 TRPC4beta/mu-opioid, 1 µM (AID 2461;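 active = primary screen active and over 50% activation in each of two duplicate runs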); conditions: Fluo4 calcium fluorescence, at 1 µM; hits give high values
[3] = tested on: TRPC4 (transient receptor potential cation channel C4 beta), mouse; assay: positive allosteric modulators of mouse TRPC4, confirmation, cell-based, second round, Fluo-4, HEK293 TRPC4beta/mu-opioid, 1 µM (AID 2554;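 active = primary screen hit whose fluorescence ratio, in both repeats, exceeds the weak agonist control mean by 3 SD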); conditions: DAMGO EC20, Fluo-4 calcium flux, at 1 µM; hits give high values
[4] = tested on: TRPC4 beta (transient receptor potential cation channel C4), mouse; assay: positive allosteric modulators of mouse TRPC4, confirmation, cell-based, Fluo-4, HEK293 TRPC4beta/mu-opioid (AID 2555;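 active = primary screen hit whose calcium fluorescence ratio, in both repeats, exceeds the weak agonist control mean by 3 SD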); conditions: DAMGO EC20, Fluo-4 calcium flux, at 10 µM; hits give high values
[5] = target: Short transient receptor potential channel 4 (Mus musculus) (UniProt Q9QUQ5); assay: inhibitors of mouse TRPC4 channel, confirmation, cell-based, Fluo4, HEK293 TRPC4beta/mu-opioid (AID 2636;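 active = calcium signal cut by more than 3 SD below the full-agonist control yet still positive, in both repeats and the earlier primary screen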); conditions: DAMGO, Fluo4 calcium flux, at 10 µM; hits give high values
[6] = target: Short transient receptor potential channel 4 (Mus musculus) (UniProt Q9QUQ5); assay: inhibitors of mouse TRPC4 channel, confirmation, cell-based, second round, Fluo4, HEK293 TRPC4beta/mu-opioid, 1 µM (AID 2637;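 active = calcium signal ratio cut to more than 3 SD under the fully stimulated control mean yet still positive, in both repeats and the primary screen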); conditions: Fluo4 calcium flux, DAMGO, at 1 µM; hits give high values
[7] = target: Short transient receptor potential channel 4 (Mus musculus) (UniProt Q9QUQ5); assay: mouse TRPC4 channel activators, dose response, cell-based, HEK293 TRPC4/mu-opioid, Fluo-4 calcium (AID 434937;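 active = primary screen activator hit with a dose response curve and TRPC4 channel activation at any tested dose; inactive = no activation, no dose response, or not a primary hit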)
[8] = target: Short transient receptor potential channel 4 (Mus musculus) (UniProt Q9QUQ5); assay: TRPC4 positive allosteric modulators, dose response, cell-based, HEK293 TRPC4/mu-opioid, Fluo-4 calcium, EC20 DAMGO (AID 434941;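 active = earlier screen potentiator hit that boosts the TRPC4 ion channel at some dose, with a dose response; inactive = no potentiation, no dose response, or not a prior hit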;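 also: calcium entry triggered by an EC20 dose of DAMGO at the co-expressed mu-opioid receptor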)
[9] = target: Short transient receptor potential channel 4 (Mus musculus) (UniProt Q9QUQ5); assay: mouse TRPC4 channel inhibitors, dose response, cell-based, HEK293 TRPC4/mu-opioid, Fluo-4 calcium (AID 434942)
[10] = target: Short transient receptor potential channel 6 (Mus musculus) (UniProt Q61143); assay: inhibition of mouse TRPC6 channel, confirmation, selectivity assay for TRPC4 inhibitor project, cell-based, HEK293, membrane potential dye, duplicate (AID 434948;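 active = active in primary screen and both duplicates, each dropping signal beyond three positive-control SD with fluorescence still positive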); conditions: HEK293 TRPC6, membrane potential dye fluorescence, at 10 µM, stimulated with maximal-effect acetylcholine; hits give high values
[11] = target: Short transient receptor potential channel 6 (Mus musculus) (UniProt Q61143); assay: activation of mouse TRPC6 channel, confirmation, selectivity assay for TRPC4 activator project, cell-based, HEK293, membrane potential dye, duplicate (AID 434950;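 active = membrane potential signal rise above negative control mean plus 3 SD in both duplicates, also active in the earlier TRPC4 screen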); conditions: HEK293 TRPC6, membrane potential fluorescence, at 10 µM; hits give high values
[12] = target: Short transient receptor potential channel 6 (Mus musculus) (UniProt Q61143); assay: TRPC6 potentiation by TRPC4 potentiator hits, confirmation, selectivity assay for TRPC4 potentiator project, HEK293 cells, membrane potential dye, duplicate (AID 434952;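 active = compound raising the membrane signal above positive-control mean plus 3 SD in both repeats, and a primary screen hit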); conditions: HEK293 TRPC6, membrane potential dye fluorescence, at 10 µM, maximal acetylcholine added after compound; hits give high values
[13] = target: Short transient receptor potential channel 4 (Mus musculus) (UniProt Q9QUQ5); assay: calcium flux activators in TRPC4/5HT1a cells, counter-screen for TRPC4 activator project, cell-based, second counter screen, HEK293 TRPC4/5HT1a, Fluo-4 (AID 434977;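 active = calcium signal rise above buffer-control mean plus 5 SD in both duplicates, and also a hit in the primary screen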); conditions: Fluo-4 calcium flux, at 10 µM; hits give high values
[14] = calcium flux inhibitors in TRPC4/5HT1a cells, confirmation, counter-screen for TRPC4 inhibitor project, cell-based, second counter screen, HEK293 TRPC4/5HT1a, Fluo-4 (AID 434978;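 active = primary screen active whose calcium signal fell more than 3 SD beyond the full-serotonin control mean in both duplicate plates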;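 also: serotonin given first at submaximal then at maximal dose after compound preincubation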); conditions: Fluo-4 calcium flux, at 10 µM, serotonin added to trigger calcium flux; hits give high values
[15] = tested on: TRPC4 (mouse), co-expressed with 5HT1a in HEK293; assay: calcium flux potentiators in TRPC4/5HT1a cells, confirmation, counter-screen for TRPC4 potentiator project, cell-based, second counter screen, HEK293 TRPC4/5HT1a, Fluo-4 (AID 434979;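 active = signal rise over 3 SD above mean of control wells given weak agonist, in both repeats and first screen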); conditions: Fluo-4 calcium flux, at 10 µM, serotonin added at its EC20 dose; hits give high values
[16] = calcium flux activation in mu-opioid HEK293 cells, confirmation, counter-screen for TRPC4 activator project, cell-based, HEK293 mu-opioid receptor line (AID 449723;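 active = hit in primary screen, with calcium signal over 5 SD above buffer well mean in both duplicates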;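 also: counter screen cells carry the mu-opioid receptor alone and lack TRPC4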); conditions: Fluo-4 calcium fluorescence, at 10 µM; hits give high values
[17] = calcium flux enhancement in mu-opioid HEK293 cells, confirmation, counter-screen for TRPC4 allosteric potentiator project, cell-based, HEK293 mu-opioid receptor line (AID 449724;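 active = calcium signal rise more than 3 SD above the low-dose agonist control mean, in both duplicate plates and the primary screen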); conditions: Fluo-4 calcium flux, at 10 µM, compound added before EC20 DAMGO stimulus; hits give high values
[18] = thallium flux activation in parental CHO cells, counter-screen for KCNQ1 potentiator project (AID 493006;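 active = duplicate-averaged activation above buffer control mean plus 5 SD of those controls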;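 as to activation: fluorescence ratio of max minus min over baseline after K+ and Tl+ depolarization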); conditions: parental CHO-K1 cells, FluxOR thallium flux, at 10 µM; hits give high values
[19] = target: Potassium voltage-gated channel subfamily KQT member 1 (Homo sapiens) (UniProt P51787); assay: KCNQ1 potassium channel potentiators, confirmation, FluxOR thallium flux, CHO cells, duplicates (AID 493007;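 active = potentiation averaged over duplicate wells exceeding buffer-only control mean by more than 3 SD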;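 as to outcome: cells depolarized by a potassium plus thallium sulfate stimulus after compound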;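 as to potentiation: 0% = buffer-only wells and 100% = R-L3 activator control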); conditions: KCNQ1 cell line, FluxOR thallium flux fluorescence, at 10 µM; hits give high values, % of reference activator effect, buffer zero
[20] = target: Potassium voltage-gated channel subfamily KQT member 2 (Rattus norvegicus) (UniProt O88943); assay: rat KCNQ2 channel potentiation, selectivity assay for KCNQ1 potentiator project, KCNQ2-CHO-K1 cells (AID 493009;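 active = mean duplicate potentiation above the buffer control mean plus 5 SD of buffer wells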;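 also: assay conditions were tuned for KCNQ1 rather than KCNQ2 modulators; signal is max minus min fluorescence divided by baseline after thallium stimulus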); conditions: FluxOR thallium flux fluorescence, at 10 µM; hits give high values, scaled: buffer 0, activator control 100
Sequence of Potassium voltage-gated channel subfamily KQT member 2 (Rattus norvegicus) (O88943 whole entry, looked up): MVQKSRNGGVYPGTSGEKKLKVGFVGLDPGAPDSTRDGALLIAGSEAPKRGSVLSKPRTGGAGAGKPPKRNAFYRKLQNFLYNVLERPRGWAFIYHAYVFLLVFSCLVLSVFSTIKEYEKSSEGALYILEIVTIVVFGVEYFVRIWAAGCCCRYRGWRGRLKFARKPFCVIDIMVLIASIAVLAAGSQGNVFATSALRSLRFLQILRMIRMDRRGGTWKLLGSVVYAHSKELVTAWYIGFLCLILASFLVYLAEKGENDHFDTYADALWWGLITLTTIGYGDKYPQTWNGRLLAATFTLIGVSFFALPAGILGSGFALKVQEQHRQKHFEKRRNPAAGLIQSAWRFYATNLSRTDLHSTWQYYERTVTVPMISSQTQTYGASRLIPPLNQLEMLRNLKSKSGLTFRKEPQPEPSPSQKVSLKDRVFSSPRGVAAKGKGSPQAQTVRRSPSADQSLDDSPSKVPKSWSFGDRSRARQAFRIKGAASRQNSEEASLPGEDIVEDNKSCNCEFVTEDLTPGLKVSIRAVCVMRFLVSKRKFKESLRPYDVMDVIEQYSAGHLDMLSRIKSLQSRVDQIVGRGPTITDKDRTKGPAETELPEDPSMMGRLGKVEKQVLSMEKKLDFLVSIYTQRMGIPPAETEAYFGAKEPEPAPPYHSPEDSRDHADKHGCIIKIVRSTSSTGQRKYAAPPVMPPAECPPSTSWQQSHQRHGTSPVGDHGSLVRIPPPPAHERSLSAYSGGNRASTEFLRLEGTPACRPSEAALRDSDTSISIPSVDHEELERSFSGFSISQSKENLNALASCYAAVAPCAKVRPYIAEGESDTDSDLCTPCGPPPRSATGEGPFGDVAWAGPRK

Sequence of Potassium voltage-gated channel subfamily KQT member 1 (Homo sapiens) (P51787 whole entry, looked up): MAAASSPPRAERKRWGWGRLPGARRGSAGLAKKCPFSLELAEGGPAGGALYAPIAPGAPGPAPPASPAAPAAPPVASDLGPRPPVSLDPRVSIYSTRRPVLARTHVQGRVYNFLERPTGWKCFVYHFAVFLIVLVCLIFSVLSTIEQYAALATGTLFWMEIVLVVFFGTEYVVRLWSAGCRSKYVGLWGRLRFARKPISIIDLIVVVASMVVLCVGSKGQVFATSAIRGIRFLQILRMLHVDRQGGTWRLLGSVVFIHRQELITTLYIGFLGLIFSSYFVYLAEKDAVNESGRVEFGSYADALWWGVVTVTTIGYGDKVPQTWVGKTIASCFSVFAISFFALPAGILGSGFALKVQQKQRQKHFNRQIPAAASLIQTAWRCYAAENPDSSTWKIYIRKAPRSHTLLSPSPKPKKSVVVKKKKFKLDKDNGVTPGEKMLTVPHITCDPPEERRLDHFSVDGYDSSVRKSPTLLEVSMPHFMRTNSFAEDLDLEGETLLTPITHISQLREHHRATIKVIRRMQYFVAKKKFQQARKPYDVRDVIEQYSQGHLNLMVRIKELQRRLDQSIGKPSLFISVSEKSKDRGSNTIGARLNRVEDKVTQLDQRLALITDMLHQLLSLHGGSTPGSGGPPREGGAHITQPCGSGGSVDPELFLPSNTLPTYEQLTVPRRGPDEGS
Sequence of Short transient receptor potential channel 6 (Mus musculus) (Q61143 whole entry, looked up): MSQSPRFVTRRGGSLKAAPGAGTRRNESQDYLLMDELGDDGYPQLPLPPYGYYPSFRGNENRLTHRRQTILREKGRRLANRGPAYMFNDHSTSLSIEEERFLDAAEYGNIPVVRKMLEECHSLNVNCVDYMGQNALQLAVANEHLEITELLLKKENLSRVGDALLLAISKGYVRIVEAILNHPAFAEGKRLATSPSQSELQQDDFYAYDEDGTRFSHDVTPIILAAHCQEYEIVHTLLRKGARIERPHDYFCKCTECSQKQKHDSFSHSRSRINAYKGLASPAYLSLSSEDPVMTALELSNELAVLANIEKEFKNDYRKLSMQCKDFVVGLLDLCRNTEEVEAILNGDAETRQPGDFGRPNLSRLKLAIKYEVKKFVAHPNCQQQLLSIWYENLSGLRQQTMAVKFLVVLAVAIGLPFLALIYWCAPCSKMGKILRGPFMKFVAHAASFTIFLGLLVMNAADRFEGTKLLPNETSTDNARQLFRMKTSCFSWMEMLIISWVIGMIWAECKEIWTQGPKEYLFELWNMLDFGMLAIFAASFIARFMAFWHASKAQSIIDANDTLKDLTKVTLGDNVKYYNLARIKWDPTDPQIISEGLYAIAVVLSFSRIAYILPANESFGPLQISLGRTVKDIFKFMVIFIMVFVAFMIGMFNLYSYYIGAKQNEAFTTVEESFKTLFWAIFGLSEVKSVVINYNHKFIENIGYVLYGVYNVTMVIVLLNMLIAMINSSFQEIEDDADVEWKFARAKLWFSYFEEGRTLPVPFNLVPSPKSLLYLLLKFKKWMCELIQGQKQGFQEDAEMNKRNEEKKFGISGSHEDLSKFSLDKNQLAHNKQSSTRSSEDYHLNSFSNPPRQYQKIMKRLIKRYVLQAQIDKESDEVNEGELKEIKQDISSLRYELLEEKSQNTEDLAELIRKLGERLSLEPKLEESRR
Sequence of Short transient receptor potential channel 4 (Mus musculus) (Q9QUQ5 whole entry, looked up): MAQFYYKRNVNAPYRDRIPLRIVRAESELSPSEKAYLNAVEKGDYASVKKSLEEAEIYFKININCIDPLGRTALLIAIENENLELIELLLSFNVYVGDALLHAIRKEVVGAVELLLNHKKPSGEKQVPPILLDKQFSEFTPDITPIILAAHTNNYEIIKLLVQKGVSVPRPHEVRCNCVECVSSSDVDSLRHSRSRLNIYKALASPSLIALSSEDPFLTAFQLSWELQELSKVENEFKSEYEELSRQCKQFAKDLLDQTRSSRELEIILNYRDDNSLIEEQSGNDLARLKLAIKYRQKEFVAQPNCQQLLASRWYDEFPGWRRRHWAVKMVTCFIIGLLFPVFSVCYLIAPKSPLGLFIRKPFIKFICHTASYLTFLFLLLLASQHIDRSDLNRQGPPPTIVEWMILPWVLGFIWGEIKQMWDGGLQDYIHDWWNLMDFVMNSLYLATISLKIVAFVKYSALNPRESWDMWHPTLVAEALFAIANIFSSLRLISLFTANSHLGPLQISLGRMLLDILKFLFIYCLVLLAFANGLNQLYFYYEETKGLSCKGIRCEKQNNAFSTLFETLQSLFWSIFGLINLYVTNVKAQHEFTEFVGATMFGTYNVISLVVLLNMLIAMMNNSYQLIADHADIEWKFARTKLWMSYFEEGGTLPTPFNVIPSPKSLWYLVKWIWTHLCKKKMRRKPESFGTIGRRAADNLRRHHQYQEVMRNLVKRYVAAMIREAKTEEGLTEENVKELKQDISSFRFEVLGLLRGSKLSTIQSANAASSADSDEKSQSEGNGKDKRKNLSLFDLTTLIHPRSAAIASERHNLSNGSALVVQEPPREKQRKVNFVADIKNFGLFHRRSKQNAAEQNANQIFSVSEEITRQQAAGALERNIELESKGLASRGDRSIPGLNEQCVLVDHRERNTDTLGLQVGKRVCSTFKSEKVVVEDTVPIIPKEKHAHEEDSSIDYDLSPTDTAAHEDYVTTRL

CN(CCCNC(=O)CCCOc1cc(=O)n(C)c2ccccc12)Cc1ccccc1
active: potentiation [3] 21% | potentiation [4] 14% | potentiation [15] 20.2%
inactive: outcome [1] | outcome [2] | outcome [5] | outcome [6] | outcome [7] | outcome [8] | outcome [9] | outcome [10] | outcome [11] | outcome [12] | outcome [13] | outcome [14] | outcome [16] | outcome [17] | outcome [18] | outcome [19] | outcome [20]

COc1ccc(Br)cc1CN1CCC(N2CCCC2)CC1
inactive: outcome [1] | outcome [2] | outcome [3] | outcome [4] | outcome [5] | outcome [6] | outcome [7] | outcome [8] | outcome [9] | outcome [10] | outcome [11] | outcome [12] | outcome [13] | outcome [14] | outcome [16] | outcome [17]
active: potentiation [15] 13.5%

COc1cc(/C=C2\C(=N)N3N=C(S(C)(=O)=O)SC3=NC2=O)ccc1OC(=O)c1cccs1
inactive: outcome [1] | outcome [2] | outcome [3] | outcome [4] | outcome [6] | outcome [7] | outcome [8] | outcome [9] | outcome [10] | outcome [11] | outcome [12] | outcome [13] | outcome [14] | outcome [15] | outcome [16] | outcome [17]
active: inhibition [5] 86%

Cc1ccc(C(=O)O)cc1N=Cc1cc(Br)cc(Br)c1O
active: activation [18] 222% | potentiation [19] 164% | potentiation [20] 192%
inactive: outcome [1] | outcome [2] | outcome [3] | outcome [4] | outcome [5] | outcome [6] | outcome [7] | outcome [8] | outcome [9] | outcome [10] | outcome [11] | outcome [12] | outcome [13] | outcome [14] | outcome [15] | outcome [16] | outcome [17]

O=C(Nc1ccnn1C1CCN(Cc2cc3ccccc3[nH]2)CC1)C1CCOC1 (centres undefined)
inactive: outcome [1] | outcome [2] | outcome [3] | outcome [4] | outcome [5] | outcome [6] | outcome [7] | outcome [8] | outcome [9] | outcome [10] | outcome [11] | outcome [12] | outcome [13] | outcome [14] | outcome [15] | outcome [16] | outcome [17]
active: activation [18] 163% | potentiation [19] 53.5% | potentiation [20] 180%

CCN(CC)c1ncnc2sc3c(c12)CCC3
inactive: outcome [1] | outcome [2] | outcome [3] | outcome [4] | outcome [5] | outcome [6] | outcome [7] | outcome [8] | outcome [9] | outcome [10] | outcome [11] | outcome [12] | outcome [13] | outcome [14] | outcome [15] | outcome [16] | outcome [17] | outcome [18] | outcome [19] | outcome [20]

C=CCn1c(SCCN2CCCCC2)nc2c1c(=O)[nH]c(=O)n2C
active: potentiation [3] 27% | potentiation [4] 16% | potentiation [15] 20%
inactive: outcome [1] | outcome [2] | outcome [5] | outcome [6] | outcome [7] | outcome [8] | outcome [9] | outcome [10] | outcome [11] | outcome [12] | outcome [13] | outcome [14] | outcome [16] | outcome [17]

O=C(COC(=O)c1cc2c(s1)CCCCC2)NC1CCS(=O)(=O)C1 (centres undefined)
inactive: outcome [1] | outcome [2] | outcome [3] | outcome [4] | outcome [5] | outcome [6] | outcome [7] | outcome [8] | outcome [9] | outcome [10] | outcome [11] | outcome [12] | outcome [13] | outcome [14] | outcome [15] | outcome [16] | outcome [17]

O=C(Nc1c(F)cc(F)cc1Br)c1cc(-c2ccc(O)cc2)on1
inactive: outcome [1] | outcome [2] | outcome [3] | outcome [4] | outcome [5] | outcome [6] | outcome [7] | outcome [8] | outcome [9] | outcome [10] | outcome [11] | outcome [12] | outcome [13] | outcome [14] | outcome [15] | outcome [16] | outcome [17]

O=C(O)CCCN1C(=O)/C(=C\c2ccc(-c3nc4ccccc4s3)o2)SC1=S
active: potentiation [4] 10% | potentiation [15] 22.6%
inactive: outcome [1] | outcome [2] | outcome [3] | outcome [5] | outcome [6] | outcome [7] | outcome [8] | outcome [9] | outcome [10] | outcome [11] | outcome [12] | outcome [13] | outcome [14] | outcome [16] | outcome [17] | outcome [18] | outcome [19] | outcome [20]

O=[N+]([O-])c1ccc2c(c1)C=C1CCCCC1(N1CCCC1)O2 (centres undefined)
inactive: outcome [1] | outcome [2] | outcome [3] | outcome [4] | outcome [5] | outcome [6] | outcome [7] | outcome [8] | outcome [9] | outcome [10] | outcome [11] | outcome [12] | outcome [13] | outcome [14] | outcome [15] | outcome [16] | outcome [17]

Cc1cc(C)c2c(=O)n(CC(=O)Nc3cccc(Cl)c3C)sc2n1
active: potentiation [4] 14% | potentiation [15] 9.63%
inactive: outcome [1] | outcome [2] | outcome [3] | outcome [5] | outcome [6] | outcome [7] | outcome [8] | outcome [9] | outcome [10] | outcome [11] | outcome [12] | outcome [13] | outcome [14] | outcome [16] | outcome [17] | outcome [18] | outcome [19] | outcome [20]

CN(C)CCCN(C(=O)CCc1ccccc1)c1nc2ccc(F)cc2s1
inactive: outcome [1] | outcome [2] | outcome [3] | outcome [4] | outcome [5] | outcome [6] | outcome [7] | outcome [8] | outcome [9] | outcome [10] | outcome [11] | outcome [12] | outcome [13] | outcome [14] | outcome [15] | outcome [16] | outcome [17] | outcome [18] | outcome [19] | outcome [20]

C/C=C(/C)C(=O)O[C@@H]1c2cc(OC)c(OC)c(OC)c2-c2c(cc3c(c2OC)OCO3)C[C@H](C)[C@]1(C)O
inactive: outcome [1] | outcome [2] | outcome [3] | outcome [4] | outcome [5] | outcome [6] | outcome [7] | outcome [8] | outcome [9] | outcome [10] | outcome [11] | outcome [12] | outcome [13] | outcome [14] | outcome [15] | outcome [16] | outcome [17]
